Source: PubChem
D2 ag-1: Beta-Arrestin HTS for Positive Allosteric Modulators of the Human D2 Dopamine Receptor: Agonists | D(2) dopamine receptor (Homo sapiens), P14416 | DiscoveRx PathHunter D2 beta-arrestin, luminescence, 90 min; 100% = 57 uM dopamine signal | activation, % (test concentration not listed) | hit rate 0.084% among 360,000; in the data active = activation above about 40%; inconclusive = between about 15% and that limit
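Agonist mode: compounds alone added to overnight-plated D2 PathHunter cells for 90 min at 37 C, with 57 uM final dopamine (EC100) defining full response. Beta-arrestin recruitment detected by chemiluminescent reagent, read after 1 h at ambient temperature.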
D2 ag-2: HTS Assay for Allosteric Agonists of the Human D2 Dopamine Receptor: Primary Screen for Agonists | D(2) dopamine receptor (Homo sapiens), P14416 | HEK293 T-REx D2 cells, calcium flux agonist mode | activation, % at 2 µM | hit rate 0.53% among 340,000;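 active = activation over 3 SD above normal in the single-dose calcium agonist read, cut at about 30% in these data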; note: 0% is about no effect
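Tetracycline-induced HEK293 T-REx cells with force-coupled D2 receptor, plated overnight at 30 C, loaded with no-wash calcium dye. After a 10 s baseline, compound was pin-added and calcium flux read kinetically for 180 s; calcium rises flagged agonists.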
D2 antagonist: HTS Assay for Allosteric Antagonists of the Human D2 Dopamine Receptor: Primary Screen for Antagonists | HEK293 TREx D2 cells, calcium flux, dopamine EC80 | hit rate 2% among 340,000 | inhibition, % at 10 µM | AID 485344, 2010 | D(2) dopamine receptor (Homo sapiens), P14416; in the data active = inhibition above about 30%; inactive = below that, where a call was filed; note: 0% is about no effect
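Inhibition of EC80 dopamine-driven calcium flux, recorded kinetically, defines activity here; cells are a tetracycline-induced HEK293 T-REx line expressing force-coupled D2.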
D2 PAM-1: HTS Assay for Positive Allosteric Modulators of the Human D2 Dopamine Receptor: Primary Screen for Potentiators | potentiation, % at 10 µM | HEK293 T-REx D2, calcium flux, EC20 dopamine potentiation | AID 485347, 2010 | D(2) dopamine receptor (Homo sapiens), P14416 | hit rate 0.34% among 340,000;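 active = potentiation over 3 SD above the plate norm, cut at about 30% in these data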; note: 0% is about no effect
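Potentiation of an EC20 dopamine calcium response is measured in a force-coupled, tetracycline-inducible Hek293 Trex D2 line. Compound-only kinetic reads over 180 s flag agonists before dopamine addition.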
D2 PAM-2: Beta-Arrestin HTS for Positive Allosteric Modulators of the Human D2 Dopamine Receptor: Potentiators; hit rate 0.23% among 360,000; DiscoveRx D2 beta-arrestin cells, luminescence, 90 min; 100% = 57 uM dopamine signal; potentiation, % (no concentration beside the values); in the data active = potentiation above about 50%; inconclusive = mostly about 30% to 49%
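D2 cells co-treated with compound plus 50 nM dopamine (EC20) for 90 min at 37 deg C to detect potentiation. Beta-arrestin recruitment was read as enzyme-fragment luminescence after 1 h at ambient temperature. Full response was set by 57 uM dopamine.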
D3 arrestin ag: qHTS of D3 Dopamine Receptor Agonist: D3 Dopamine Receptor B-arrestin Agonist Confirmatory Assay. shares compounds with D2 ag-2. DiscoveRx D3 beta-arrestin cells, luminescence, 90 min. Potency, µM (series often up to 76.9 µM), for the others: top-dose activation, usual class: activators. hit rate 4% among 2,300;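 note: potency is the fitted concentration of half-maximal effect; 100% = dopamine control response; nearly all actives have a fitted effect of over 70% in size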
Target sequence (P35462 whole entry, looked up): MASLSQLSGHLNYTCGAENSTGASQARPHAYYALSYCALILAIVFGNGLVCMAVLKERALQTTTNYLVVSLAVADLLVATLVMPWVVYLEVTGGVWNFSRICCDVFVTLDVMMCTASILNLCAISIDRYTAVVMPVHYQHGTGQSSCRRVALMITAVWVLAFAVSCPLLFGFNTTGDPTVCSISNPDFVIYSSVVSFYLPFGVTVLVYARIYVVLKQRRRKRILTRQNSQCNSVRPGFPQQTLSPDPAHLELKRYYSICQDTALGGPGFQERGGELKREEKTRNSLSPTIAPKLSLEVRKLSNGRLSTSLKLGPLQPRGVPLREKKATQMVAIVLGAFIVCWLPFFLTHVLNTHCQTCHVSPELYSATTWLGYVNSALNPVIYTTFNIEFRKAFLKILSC
D2 ag-3: qHTS of D3 Dopamine Receptor Agonist: D2 Dopamine Receptor B-arrestin Agonist Counterscreen; shares compounds with D2 ag-2; DiscoveRx PathHunter D2 beta-arrestin, luminescence, 90 min; response scale: percent relative to full dopamine signal; Potency, µM (titrated, usually from 76.9 µM), inactives show at the top dose activation, actives largely listed as activators; hit rate 5.9% among 2,300; note: potency is the fitted concentration of half-maximal effect; % of control where 0% means no effect; nearly all actives have a fitted effect of over 70% in size
Starred values were filed as active, the others as inactive; ? = inconclusive; nt = no result shown; ! = repeats disagree. The list is not random: actives were taken first. Their share in the collection is about 2.4%. Unless noted, calls come from the whole dose curve; as a rule, active = well fitted activation curve with a large enough effect; inconclusive = small, poorly fitted or top-dose-only effect; inactive = flat fitted curve, though single readings scatter.

SMILES | D2 ag-1 | D2 ag-2 | D2 antagonist | D2 PAM-1 | D2 PAM-2 | D3 arrestin ag | D2 ag-3
N/C(=N\OC(=O)c1ccc2ccccc2c1)c1ccccn1 | ? | 0.7 | 7.9 | -4.8 | 14.2 | nt | nt
CC1(C)CC(=O)c2cc(-c3nc(-c4ccccc4)cs3)c(=O)[nH]c2C1 | nt | 0.9 | nt | 25.7 | nt | nt | nt
Cc1cccc(N2CCN(c3nc4ccc(C(=O)c5ccccc5)cc4n4cnnc34)CC2C)c1 (stereo not given) | nt | 0.4 | nt | 7.5 | nt | nt | nt
Cc1ccccc1C(=O)NCC(=O)NNC(=O)CCN1CCN(c2ccccc2)CC1 | 13.7 | 82.5* | 72.1* | -18.7 | -22.4 | ? | ?
CCC(=O)N1CCc2cc(S(=O)(=O)CCC(=O)Nc3cccc(C)n3)ccc21 | 1.7 | 34.5* | -15.4 | -13.9 | 0.2 | -0.2% | 0.9%
CC(=O)c1ccc(OC(=O)C2CSC3(C)CCC(=O)N23)cc1 (stereo not given) | 0.3 | nt | nt | nt | 11.3 | -4.1% | -1.6%
COc1ccc(CCN2CC(C(=O)N(C)CC(=O)Nc3ccc(Cl)c(C(F)(F)F)c3)CC2=O)cc1OC (stereo not given) | -1.9 | 0.5 | 2.9 | 5.0 | -9.7 | -0.4% | 8.7%
O=C(CN1C(=O)NC2(CCCCCC2)C1=O)N1CCN(c2ccc(F)cc2)CC1 | -1.4 | 0.7 | -9.9 | -2.1 | -7.2 | nt | nt
Cc1cccc(NC(=O)N2CCc3ccccc3C2)c1C | -6.3 | 26.1 | 4.7 | -5.6 | -5.5 | -13.1% | 0.5%
CC(C)Cc1nn2c(=O)cc(COC(=O)c3ccc(NC(=O)CCc4ccccc4)cc3)nc2s1 | nt | 0.3 | nt | nt | nt | nt | nt
COc1cccc(CN2CCN(C3CCN(c4ccccc4F)CC3)CC2CCO)c1 (stereo not given) | -2.4 | 3.2 | 8.1 | -22.6 | -16.4 | nt | nt
COC(=O)C(NC(=O)c1ccco1)(Nc1cc(C)ccn1)C(F)(F)F (stereo not given) | 3.2 | 0.5 | -10.4 | 7.7 | -1.6 | nt | nt
O=C(c1ccnc(Cl)c1)N1CCCC(N2CCN(c3ccccc3F)CC2)C1 (stereo not given) | 2.7 | 23.7 | 24.6 | -6.4 | 0.2 | 19.3% | 19.4%
Oc1ccc(N2CCN(Cc3ccc(OCCCN4CCCCC4)cc3)CC2)cc1 | 46.7* | 71.6* | 91.3* | -29.4 | 5.2 | ? | 4.47µM*
C=CCn1c(SCCCC)nc(O)cc1=O | -1.8 | 14.9 | 30.8*! | -11.6 | -7.4 | 0.9% | -0.6%
CCOc1ccc(CNC(=O)C2CCN(S(=O)(=O)c3ccc4c(ccn4C)c3)CC2)cc1 | nt | 0.1 | nt | 3.5 | nt | nt | nt
CCOc1ccc(NC(=O)c2nn(C)c3c2COc2ccccc2-3)cc1 | nt | -0.8 | nt | -0.8 | nt | nt | nt
COC(=O)c1ccc(NC(=O)CSc2ncc3c(n2)-c2cc(Cl)ccc2N(Cc2ccccc2)S3(=O)=O)cc1 | nt | 0.6 | nt | -1.7 | nt | nt | nt
O=C(CSc1ncn[nH]1)N1N=C2/C(=C/c3ccccc3)CCCC2C1c1ccccc1 (stereo not given) | 11.7 | 41.3* | 33.3* | -13.6 | 9.4 | 6.3% | ?
COC(=O)c1ccc(NC(=O)CN2CCN(c3ccccc3)CC2)cc1 | ? | 71.3* | 95.0* | -22.1 | 13.3 | -3.1% | ?
COCCN=c1scc(-c2cccs2)n1/N=C/c1ccc(O)c(O)c1O | 93.7* | 78.4* | 73.3* | -19.6 | 75.7* | 25.1µM* | 7.08µM*
COc1ccc(Nc2sc(C(=O)c3ccc(Cl)cc3)c(N)c2C(=O)Nc2ccccc2OC)cc1 | -2.8 | 28.0 | 4.8 | -10.0 | 14.1 | -11.7% | 1.8%
O=C(CNC(=O)c1ccccc1Cl)NC1CCN(Cc2ccccc2)CC1 | -0.9 | -0.2 | -1.3 | 19.6 | -4.8 | nt | nt
CNc1nc(N)c([N+](=O)[O-])c(Nc2cccc(F)c2)n1 | -0.8 | 14.3 | 2.9 | 8.6 | -8.1 | -4.4% | -4.2%
Cc1cccc2cc(CN(CC3CCCO3)C(=O)NC3CCCCC3)c(=O)[nH]c12 (stereo not given) | -1.6 | 0.7 | -3.6 | -8.7 | -10.2 | nt | nt
